Consider 116 molecules from PubChem BioAssay AID492998 (Southern Research Specialized Biocontainment Screening …, 2010).

The campaign covered roughly 2,300 compounds. About 550 (24%) were called active. The list is a sample of the results. Results with a measured potency or affinity are listed apart. Unmarked numbers belong to inactive results. No rule for the calls is given here.

This assay in a line: Vero E6 cell cytotoxicity, dose response, cytotoxicity control for non-replicating M. tuberculosis project, secondary assay (AID 492998).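 Also: 100% = vehicle-treated cells and 0% = background wells.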 Conditions: series mostly up to 20 µM; viability: at the top concentration.
In general, viability refers to a read-out of living cells in per cent, often relative to untreated cells. Turning to `O=C(Oc1ccc(/C=N/O)cc1)c1ccccc1Cl`, the “viability” value is 98.6%.

With `O=C(O)CCCCCN1C(=O)/C(=C\c2ccncc2)SC1=S`, the “viability” value was 73.2%.

As for `O=C(COC(=O)CCN1C(=O)/C(=C\C=C\c2ccccc2)SC1=S)Nc1cc(F)ccc1F`, the “viability” value was 109%.

Regarding `CN1C(=O)/C(=C/c2cccc(Cl)c2)Sc2ccc(C(=O)N3CCCC3)cc21`, the “viability” value was 80%.

As for `O=C(NCCN1C(=O)S/C(=C\c2ccccc2F)C1=O)C1CCN(S(=O)(=O)c2cccs2)CC1`, the “viability” value is 105%.

As for `O=C(CC1CC2CCC1C2)NCc1cccs1` (stereo unspecified), the “viability” value was 99.9%.

`CCOc1ccc(-c2cc(CCCC(=O)NCCC(C)C)no2)cc1`: the “viability” value was 84%.

Regarding `Cc1ccc(N2C(=O)CC(Sc3nccc(C)n3)C2=O)cc1` (stereo unspecified), the “viability” value was 101%.

On to `Cc1cccc(C2=N/C(=C\c3cccnc3)C(=O)O2)c1`, for which the “viability” value was 98.2%.

Regarding `Cc1ccc(-c2noc(CCC(=O)Nc3cccc(C#N)c3)n2)cc1`, the “viability” value was 96.9%.

Regarding `CCNc1nc(NC(C)(C)C)nc(N2CCCCC2)n1`, the “viability” value was 71.7%.

Turning to `COc1cc(NC(=O)C/C(C)=N/NC(=O)c2cccs2)c(OC)cc1Cl`, the “viability” value is 95.5%.

As to `O=C(OCC(=O)N1CCCc2ccccc21)c1ccc(S(=O)(=O)C(F)F)cc1`, the “viability” value was 99.6%.

Regarding `CCOC(=O)COc1ccc2c(c1)C(=O)CC(C)(c1cccnc1)O2` (stereo unspecified), the “viability” value was 101%.

Regarding `CC(/C=C/c1ccccc1)=N\NC(=O)c1ccc2c(c1)OCCO2`, the “viability” value was 79.4%.

For the molecule `C/C(=N\NC(=O)c1cccs1)c1ccc2c(c1)OCO2`, the “viability” value is 99.2%.

On to `O=C(Oc1cccc2cccnc12)c1ccc2c(c1)OCCO2`, for which the “viability” value is 78.9%.

For `O=C(N/N=C/c1ccc[nH]1)c1ccc2c(c1)OCO2`, the “viability” value is 110%.

Turning to `Cc1occc1C(=O)N/N=C/c1ccc[nH]1`, the “viability” value was 92.1%.

In the case of `O=C(N/N=C\c1ccccc1OCc1ccccc1)c1ccco1`, the “viability” value was 93.2%.

For `COCCCn1c(=NC(=O)c2ccccc2)c(C#N)cc2c(=O)n3cccc(C)c3nc21`, the “viability” value is 98.9%.

In the case of `CCOC(=O)COc1c(-c2ccc(OC)cc2)oc2ccccc2c1=O`, the “viability” value is 93.6%.

In the case of `O=C1CC(N2CCN(c3ccc(F)cc3)CC2)C(=O)N1Cc1ccccc1` (stereo unspecified), the “viability” value was 90.4%.

In the case of `O=C1NCC(O)=C1C=Nc1ccccc1O`, the “viability” value was 86.1%.

`COC(=O)c1cccc(COC(=O)c2cc3ccccc3oc2=O)c1`: the “viability” value was 105%.

Turning to `CN(CCCCOc1ccc(F)cc1)Cc1ccccc1`, the “viability” value was 92.9%.

`O=C(Nc1ccn(Cc2ccccc2)n1)c1ccc(F)cc1`: the “viability” value was 96.2%.

Turning to `O=C(c1ccc([N+](=O)[O-])cc1[N+](=O)[O-])N1CCc2ccccc21`, the “viability” value is 97.2%.

Turning to `CCOC(=O)c1ccc(COC(=O)c2ccc(-c3nnc(-c4ccccc4)o3)cc2)o1`, the “viability” value was 98%.

Consider `CC(/C=C/c1cccc([N+](=O)[O-])c1)=N\NC(=O)c1ccncc1`, for which the “viability” value was 95.2%.

As to `NC(=O)C1(N2CCCCC2)CCN(C2CC(=O)N(CCc3ccccc3)C2=O)CC1` (stereo unspecified), the “viability” value is 107%.

Turning to `COC(CNC(=O)c1ccc2c3c(onc13)-c1ccccc1C2=O)OC`, the “viability” value is 73.8%.

Turning to `O=[N+]([O-])c1cc(N=Nc2ccc3ccccc3c2)ccc1O`, the “viability” value is 92.2%.

`CCCCCCOc1ccc(N2C(=O)CC(N3CCN(C(=O)c4ccco4)CC3)C2=O)cc1` (stereo unspecified): the “viability” value is 95.4%.

On to `O=C(Oc1ccccc1)c1ccc(NC(=O)c2ccco2)cc1`, for which the “viability” value is 90.4%.

As to `O=C(/C=C/Nc1ccccc1O)c1ccco1`, the “viability” value was 112%.

As to `Nc1nnc(SCCCC(=O)c2ccc(Br)cc2)s1`, the “viability” value was 94.2%.

For `CC(=O)c1c(C)n(C)c2ccc(OC(=O)c3ccco3)cc12`, the “viability” value was 95.8%.

As to `COc1cc(OC)cc(OC(=O)c2ccc3c(=O)n4c(nc3c2)CCC4)c1`, the “viability” value was 99.6%.

For `COc1ccc(N2C(=O)CC(Sc3nc4ccccc4s3)C2=O)cc1OC` (stereo unspecified), the “viability” value is 91.9%.

Take `COc1ccc(C(=O)CCS(=O)(=O)c2ccc(C)cc2)cc1OC`: the “viability” value is 86.7%.

In the case of `O=C1Nc2ccc(Br)cc2/C1=C/C(=O)c1ccc2c(c1)OCO2`, the “viability” value is 80.7%.

On to `O=C(N/N=C/C=C/c1ccccc1)c1cccs1`, for which the “viability” value is 112%.

As to `c1ccc(-c2nnc(SCc3nnc(-c4cccs4)o3)o2)cc1`, the “viability” value was 102%.

As to `O=C1c2ccccc2CC1Sc1nnc(-c2ccncc2)o1` (stereo unspecified), the “viability” value is 87.8%.

`CCOC(=O)Cc1nc2cc(Cl)ccc2o1`: the “viability” value is 91.9%.

Turning to `CCn1cc(C(=O)O)c(=O)c2cc(F)c(N3CCN(C(=S)NC(=O)c4ccccc4)CC3)cc21`, the “viability” value was 96.2%.

As for `O=C(COc1ccc(Cl)cc1)Nc1ccc(Cl)cn1`, the “viability” value is 94.3%.

For the molecule `COc1cccc(COC(=O)CCNC(=O)c2ccc(Cl)cc2)c1OC`, the “viability” value was 108%.

In the case of `CC(/C=C/c1ccco1)=N\NC(=O)c1cccc(Cl)c1`, the “viability” value is 71.9%.

As to `CN(C)CC/C=C1/c2ccc(F)cc2Sc2ccc(Cl)cc21`, the “viability” value was 84.2%.

Consider `O=C(COC(=O)c1ccc(Cl)s1)c1ccc[nH]1`, for which the “viability” value was 97.2%.

In the case of `O=C(NC(=S)Nn1cnc2c(cnn2-c2ccccc2)c1=O)c1ccccc1`, the “viability” value was 91.2%.

On to `CC(NC(=O)c1cc([N+](=O)[O-])cc([N+](=O)[O-])c1)c1ccc(-n2ccnc2)cc1` (stereo unspecified), for which the “viability” value was 82.4%.

For `Cc1cccc(C)c1NC(=O)c1sc(N)nc1-c1ccccc1`, the “viability” value is 96.4%.

For `O=C(COC(=O)Cc1ccc(Br)cc1)Nc1ccc(N2CCOCC2)cc1`, the “viability” value was 105%.

With `O=C(COC(=O)c1cc2ccccc2oc1=O)Nc1ccc(F)cc1F`, the “viability” value was 110%.

Consider `Clc1ccc(OC2CCN(Cc3nc(CC4CC4)no3)CC2)cc1`, for which the “viability” value was 106%.

As to `CCOC(=O)CCSc1n[nH]c(=S)s1`, the “viability” value was 102%.

Regarding `C(=C\c1ccccc1)/CSc1nc2ncccc2[nH]1`, the “viability” value was 99.6%.

Regarding `CC(C)=CCN1CCN(Cc2cn(C(C)C)c3ccccc23)CC1CCO` (stereo unspecified), the “viability” value was 110%.

As for `Cc1ccc(/C=C2\SC(N3CCCC3)=NC2=O)cc1`, the “viability” value was 99.1%.

Turning to `CC(C)N1C(=O)NC(=O)C2(Cc3cc([N+](=O)[O-])ccc3N(C)C2c2ccccc2)C1=O` (stereo unspecified), the “viability” value was 79.5%.

Consider `Cc1ccc(OCC(=O)Nc2ccc([N+](=O)[O-])cc2)cc1`, for which the “viability” value was 106%.

`Cc1ccc(NC(=O)COCC(=O)Nc2ccc(C)cc2)cc1`: the “viability” value was 99.8%.

Consider `NC(N)=N/N=C/c1cccc([N+](=O)[O-])c1O`, for which the “viability” value is 94.7%.

Turning to `O=C(N/N=C/C=C/c1ccccc1[N+](=O)[O-])c1ccncc1`, the “viability” value is 102%.

Turning to `COc1cc(Cl)cc(/C=N/NC(N)=O)c1O`, the “viability” value is 97.2%.

On to `O=[N+]([O-])c1c(Nc2ccccn2)cc(Cl)c2nonc12`, for which the “viability” value was 109%.

As for `O=C(N/N=C/c1cccc([N+](=O)[O-])c1O)c1cccs1`, the “viability” value is 75.8%.

With `O=C(NNc1nc2ccccc2s1)Nc1ccc(F)cc1`, the “viability” value was 104%.

As to `CC1CCC/C(=C\Nc2ccc(C(=O)O)c(O)c2)C1=O` (stereo unspecified), the “viability” value was 104%.

As for `Oc1ccccc1Nc1nc(NCC2CCCO2)c2ccccc2n1` (stereo unspecified), the “viability” value was 83.6%.

`CCSc1nsc(NC(=O)Nc2ccc(F)cc2F)n1`: the “viability” value was 82.9%.

On to `Clc1ccc(OCCCCN2CCc3ccccc3C2)cc1`, for which the “viability” value is 93.4%.

With `COc1ccc(CC(=O)Nc2nccs2)cc1OC`, the “viability” value was 101%.

Regarding `COc1ccc(CCNc2cc(-c3ccccc3)nc3ncnn23)cc1`, the “viability” value was 81.3%.

In the case of `CCOC(=O)Cn1c(C)c(Br)c(=O)c2cccc(C)c21`, the “viability” value was 108%.

Turning to `FC(F)(F)c1nc(SCc2ccc(Cl)cc2Cl)n[nH]1`, the “viability” value was 107%.

For `CC1CCCN(CCC(=O)c2ccc(Br)cc2)C1` (stereo unspecified), the “viability” value is 83.4%.

As to `CNc1nnc(Sc2ncccc2[N+](=O)[O-])s1`, the “viability” value was 98%.

On to `CN(CC(=O)Nc1ccc(C#N)cc1)Cc1ccc(Cl)c(Cl)c1`, for which the “viability” value is 108%.

As to `COC(=O)COc1ccc2c(=O)c(Oc3ccccc3)c(C)oc2c1`, the “viability” value is 99.2%.

As to `Cc1ccc(C(=O)N/N=C/c2cccc3ccccc23)cn1`, the “viability” value was 102%.

Turning to `Cc1nn(C)cc1/C=N/NC(=O)c1sc2ccccc2c1Cl`, the “viability” value was 94.7%.

As for `Cc1[nH]nc2c1C(c1ccc(OC(=O)c3ccco3)cc1)C(C#N)=C(N)O2` (stereo unspecified), the “viability” value is 94.5%.

Turning to `CCC(=O)c1ccc(OCC(=O)OCC(=O)N2CCc3ccccc3C2)cc1`, the “viability” value was 110%.

`O=C1NC(=O)C(=Cc2ccc(Oc3ccc([N+](=O)[O-])cc3)cc2)C(=O)N1`: the “viability” value is 88.1%.

With `COc1ccc(/C(=N/O)C(C)(C)NO)cc1`, the “viability” value is 87.5%.

`CO/N=C/CC(=O)c1ccc(OC)cc1`: the “viability” value was 89.5%.

Regarding `C/C(=N/Nc1ccnc2cc(Cl)ccc12)c1ccc(N)cc1`, the “viability” value is 74%.

Regarding `CCC(C)(C)c1ccc(OCC(=O)Nc2ccncc2)cc1`, the “viability” value is 117%.

On to `O=C(Nc1nnc(-c2ccc(Cl)cc2)o1)c1cccc(N2C(=O)CCC2=O)c1`, for which the “viability” value was 98.3%.

For `O=C(COc1ccccc1)Nc1nnc(-c2ccc(Cl)cc2)o1`, the “viability” value was 104%.

For the molecule `O=C(Nc1nnc(-c2ccc(Cl)cc2)o1)C1=COCCO1`, the “viability” value is 103%.

`O=C(Nc1nnc(-c2ccc(Cl)cc2)o1)c1nc2ccccc2s1`: the “viability” value is 99.2%.

With `COC(=O)COc1cccc(/C=N/NC(=O)CCSc2ccccc2)c1`, the “viability” value was 105%.

Take `Cc1ccc(-c2cc(C(F)(F)F)n3nc(C(=O)NCCCn4ccnc4)cc3n2)cc1C`: the “viability” value is 80.5%.

Regarding `CCc1cc2c(=O)n(C(C)C(=O)OC3CCCCC3)cnc2s1` (stereo unspecified), the “viability” value is 88.8%.

For the molecule `CCCCn1c(O)c(/C=C2/C=CC=N2)c(=O)[nH]c1=O`, the “viability” value is 71.6%.

With `N=C1/C(=C\c2coc3ccccc3c2=O)C(=O)N=C2SC=CN12`, the “viability” value is 94.4%.

`CCOC(=O)C1CCN(c2nc3cc(OC)ccc3cc2C#N)CC1`: the “viability” value was 91.1%.

In the case of `COC(=O)c1cccc(NC(=O)COc2cccc([N+](=O)[O-])c2)c1`, the “viability” value was 92.5%.

For `O=C(NNC1CC(=O)N(c2ccccc2)C1=O)c1ccco1` (stereo unspecified), the “viability” value is 104%.

Turning to `COC(=O)c1ccc(Cn2cc(C(F)(F)F)cc([N+](=O)[O-])c2=O)cc1`, the “viability” value is 98.5%.

Regarding `O=C(CC1CCCCC1)NCc1ccccc1`, the “viability” value is 86.9%.

With `Cc1nnc(N/N=C/c2ccc(-c3ccccc3F)o2)n1N`, the “viability” value was 100%.

Turning to `COC(=O)CCn1c(C)cc(C(=O)COc2ccccc2C(N)=O)c1C`, the “viability” value is 97.8%.

On to `Clc1ccc2c(N3CCCC3)ccnc2c1`, for which the “viability” value is 92.1%.

For the molecule `O=c1oc(-c2cccs2)nc2c1cnn2-c1ccccc1`, the “viability” value is 104%.

In the case of `Fc1ccc(-c2nn(-c3ccccc3)cc2CNCc2ccccc2)cc1`, the “viability” value is 84.3%.

For the molecule `CSc1ccccc1C(=O)NCc1ccc(S(N)(=O)=O)cc1`, the “viability” value was 103%.

`Cc1[nH]n(-c2ccccc2)c(=O)c1C=Nc1cnc2ccccc2c1`: the “viability” value was 103%.

In the case of `O=C(COC(=O)c1ccccc1Cl)NCCC1=CCCCC1`, the “viability” value was 103%.

Regarding `CC(C)=CC1C(C(=O)Nc2ccc(Br)cn2)C1(C)C` (stereo unspecified), the “viability” value is 82.3%.

With `O=C(NCCCN1CCOCC1)c1c(O)c2cc(Br)cc(Br)c2[nH]c1=O`, the “viability” value was 77.8%.
